Results from the supplement of paper PMC3334620.
The full ranking holds about 33,000 sequences; the median of “E-score (-0.5 to 0.5)” is about -0.035, and the highest 2% start at about 0.34. Shown is part of a subset that was picked to be rich in the highest values.

target: T1, Mot3 (UniProt P54785); test: PBM E-score (8-mer binding enrichment) (E-score (-0.5 to 0.5)); higher = stronger / more preferred TF binding; conditions: protein concentration: 200 nM; construct: GST-full length
T1 sequence: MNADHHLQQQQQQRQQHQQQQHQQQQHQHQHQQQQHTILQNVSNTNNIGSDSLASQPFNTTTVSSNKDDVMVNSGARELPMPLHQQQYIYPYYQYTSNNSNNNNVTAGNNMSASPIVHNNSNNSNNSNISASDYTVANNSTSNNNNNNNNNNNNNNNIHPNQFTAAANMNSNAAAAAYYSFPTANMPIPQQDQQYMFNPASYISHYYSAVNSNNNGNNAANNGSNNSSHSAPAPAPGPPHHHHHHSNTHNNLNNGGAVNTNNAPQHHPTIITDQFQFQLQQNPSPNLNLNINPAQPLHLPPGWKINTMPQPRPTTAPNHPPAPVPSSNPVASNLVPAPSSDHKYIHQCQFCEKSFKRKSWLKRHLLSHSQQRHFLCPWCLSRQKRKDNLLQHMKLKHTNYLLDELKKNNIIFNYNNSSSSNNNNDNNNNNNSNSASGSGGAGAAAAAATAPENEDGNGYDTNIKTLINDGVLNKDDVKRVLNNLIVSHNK
How it was run: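 E-scores (a modified Wilcoxon-Mann-Whitney statistic) were assigned by the Universal PBM Analysis Suite to every ungapped eight-base word pooled with its reverse complement. The input came from universal all-10-mer Agilent arrays made double-stranded by primer extension and probed with GST-tagged yeast transcription factors at about 100-200 nM. Fluorescent anti-GST detected bound protein, and masliner normalised the scans.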

| Sequence | PBM E-score |
| --- | --- |
| CACAGACC | 0.0761 |
| ATTACGCA | 0.354 |
| AATCTCTA | -0.0669 |
| TATAGGGA | -0.0815 |
| ACAACATA | 0.307 |
| CAGGTCAG | -0.242 |
| ACCTTGTA | 0.338 |
| GTCTATGA | 0.0543 |
| GCATGTAA | 0.41 |
| AGGTTGTC | -0.0425 |
| ATGAGGCC | -0.174 |
| GACACGGA | 0.22 |
| AACATGGA | 0.312 |
| ATTGCCCA | 0.0652 |
| ATACACAC | 0.326 |
| ATCCATAG | -0.206 |
| AGAAAAGC | -0.171 |
| GAGCGCAC | -0.307 |
| TACGAACA | 0.18 |
| AGTGGGAT | -0.0984 |
| AGTACCTG | 0.378 |
| TAGTGACA | 0.124 |

| Sequence | PBM E-score |
| --- | --- |
| CAGTTCCC | -0.174 |
| AGGCACTC | 0.481 |
| ACTGAGAG | -0.0806 |
| GCTGCCTA | 0.282 |
| GAAAGGAA | 0.29 |
| GATAGGCC | 0.0586 |
| GGCTAACC | 0.0149 |
| GTGAAGTA | 0.0411 |
| CTGCAATC | -0.0301 |
| AGTTCGAC | 0.0301 |
| CGGAAATA | -0.206 |
| GTTAGGCA | 0.454 |
| ACGCCGGC | -0.185 |
| GGGCATAC | -0.186 |
| CGCTAAAG | -0.0919 |
| GCGCCTAC | 0.358 |
| ACATGTAG | 0.388 |
| CTGTTAAC | 0.199 |
| CAGTGTAC | 0.0758 |
| AAAGGAGA | -0.0548 |
| AGTGGCCA | -0.158 |
| CACTGTCC | -0.196 |

| Sequence | PBM E-score |
| --- | --- |
| CGACATAA | 0.0835 |
| ATGAGGCG | -0.119 |
| GGCAGGTA | 0.277 |
| AAGCTAGT | -0.004 |
| CGCGTGTA | 0.375 |
| AATTACAT | 0.419 |
| CGTTTACC | 0.0878 |
| ATAGGTAG | 0.109 |
| CTCGAAAA | -0.084 |
| AGGCACAG | 0.491 |
| ATGGAAGC | -0.191 |
| ATTACAAG | 0.388 |
| AGTAGGAT | 0.0448 |
| GTACCTAA | 0.374 |
| CATCGAAG | -0.163 |
| ATAGCGCC | 0.228 |
| AAATGTAC | 0.227 |
| ATGTAAAA | 0.415 |
| AGGAGGGG | -0.156 |
| GCATAGGC | 0.166 |
| AATTCCGG | -0.0255 |
| CACCAGGA | -0.104 |

| Sequence | PBM E-score |
| --- | --- |
| CGTATTTC | 0.215 |
| GCGTAAAA | 0.314 |
| AGGAAAAC | 0.416 |
| TAAACCTA | -0.01 |
| ATCCTGAA | 0.0408 |
| CCAGGCAG | -0.119 |
| AGAGGCCA | -0.274 |
| AGCGTGTA | 0.406 |
| TACAGTCA | 0.191 |
| CAACTGAG | 0.00667 |
| ACGCACGG | 0.0438 |
| GCGTGGAA | -0.104 |
| ATGTACAG | 0.247 |
| CCTATTGA | 0.124 |
| ATGCAATG | -0.0896 |
| ATAAGGCA | 0.46 |
| GGCACGAC | 0.36 |
| ATCAACAT | 0.339 |
| AGGCATCA | 0.409 |
| GTGTTGTA | 0.283 |
| ATGTAACA | 0.373 |
| CAGTTAAA | 0.0473 |

| Sequence | PBM E-score |
| --- | --- |
| AGCACCTA | 0.199 |
| GACATAGA | 0.0532 |
| TGAAGTCA | 0.0305 |
| ACAGGCTG | 0.0165 |
| AATGTCAA | 0.0969 |
| AGGCTCGG | 0.146 |
| GATTAGCA | -0.0223 |
| AACGTGTA | 0.415 |
| ACGCCCTG | -0.0695 |
| ACAGGCGC | 0.371 |
| AAGGAAGG | 0.176 |
| CAGGAACA | 0.449 |
| GTAGGTTA | 0.22 |
| TGGTACCA | -0.0506 |
| CGACCCTA | -0.148 |
| CGCACGTA | 0.154 |
| GGGCATCA | -0.23 |
| GTCTACAC | 0.275 |
| AGTGTGCC | 0.355 |
| ACCGGTAT | -0.135 |
| CTAGCGGA | -0.00619 |
